According to PubChem BioAssay (NCATS):
“And” between values parts separate entries of the source, which are not always exact repeats. Equal entries are not always repeated. Records with an inconclusive call do not appear. The source made the active and inactive calls. Calls follow the shape of the dose curve; as a rule, active = well fitted curve in the direction sought with a large enough effect; inconclusive = small, poorly fitted or top-dose-only effect, or another doubt; inactive = no such curve, though single readings can be large; an effect the other way counts as inactive or inconclusive.

What was measured:
[1] = Confirmation and Secondary Assay for Modulators of Hemoglobin Beta Chain Splicing at IVS2 654 locus (AID 910);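 also: HeLa cells stably carrying EGFP split by mutant beta-globin IVS2-654 intron; per-well total GFP intensity by laser scanning cytometry after 2-day treatment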
Outline: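 Readout: per-well total peak green fluorescence (488 nm ex, 500–520 nm em) from objects 5–250 µm, reflecting correct splicing of an EGFP-654 reporter. Compounds were applied for 2 days at 37 °C to overnight-plated HeLa EGFP-654 cells; controls were DMSO and 500 nM IVS2-654 PNA.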

[2] = Confirmation and Secondary Assay for Modulators of Hemoglobin Beta Chain Splicing at IVS2 705 locus (AID 930);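 also: HeLa cells stably expressing the EGFP-705 splicing reporter; GFP fluorescence per well restored by corrected splicing of the IVS2-705 intron in EGFP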
Outline: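 Fluorescence gain (488 nm laser, 500-520 nm PMT) reflects restored correct splicing of a mutant IVS2-705 intron inside EGFP in stably transfected HeLa cells after 2-day compound treatment.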

[3] = molecular target: Cytochrome P450 3A4 (Homo sapiens) (UniProt P08684); test: qHTS Assay for Inhibitors and Substrates of Cytochrome P450 3A4 (AID 884); also: nearly all actives have a fitted effect of over 50% in size; also: potency is read from the fitted curve at half-maximal effect
Sequence of Cytochrome P450 3A4 (Homo sapiens) (P08684 whole entry, looked up): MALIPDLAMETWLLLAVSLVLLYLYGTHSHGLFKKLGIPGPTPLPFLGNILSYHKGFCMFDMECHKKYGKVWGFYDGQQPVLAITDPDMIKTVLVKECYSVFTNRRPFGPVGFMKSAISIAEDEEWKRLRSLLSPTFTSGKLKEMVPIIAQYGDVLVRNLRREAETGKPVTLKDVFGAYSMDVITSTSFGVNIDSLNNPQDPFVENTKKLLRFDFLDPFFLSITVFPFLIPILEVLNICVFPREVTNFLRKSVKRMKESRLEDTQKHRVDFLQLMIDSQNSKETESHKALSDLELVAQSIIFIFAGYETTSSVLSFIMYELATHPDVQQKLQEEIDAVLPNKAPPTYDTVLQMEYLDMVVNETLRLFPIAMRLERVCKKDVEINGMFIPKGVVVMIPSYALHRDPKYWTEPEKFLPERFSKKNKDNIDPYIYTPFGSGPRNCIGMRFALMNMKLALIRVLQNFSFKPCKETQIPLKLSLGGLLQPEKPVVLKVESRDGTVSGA
Outline: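 20 nM human CYP3A4 with 25 uM Luciferin-PPXE (at KM) in 200 mM KPO4, preincubated 10 min with compound; NADPH regeneration started a 60 min RT reaction. Luciferin detected by luminescence, normalized to 57 uM ketoconazole as full inhibition.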

7G8 = test: qHTS profiling for inhibitors of Plasmodium falciparum proliferation (AID 504749); also: nearly all actives have a fitted effect of over 60% in size; also: potency is read from the fitted curve at half-maximal effect; details: P. falciparum in erythrocytes, SYBR Green DNA, 72 h; series mostly up to 12.8 µM
Outline: (§1)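 Infected RBCs, 0.3% parasitemia/2.5% Hct final; cpd 72 h, 37 C, 5% CO2; lysis buffer with saponin/triton/SYBR Green I, o/n RT dark; FI 485/535; norm. to artemisinin (0.29 uM) and DMSO.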

CP215 = test: as above; details: P. falciparum in erythrocytes, SYBR Green DNA, 72 h; series mostly up to 28.7 µM
Outline: as §1

CP237 = test: as above; details: P. falciparum in erythrocytes, SYBR Green DNA, 72 h; series mostly up to 28.7 µM
Outline: as §1

CP260 = test: as above; details: P. falciparum in erythrocytes, SYBR Green DNA, 72 h; series mostly up to 28.7 µM
Outline: as §1

CP265 = test: as above; details: P. falciparum in erythrocytes, SYBR Green DNA, 72 h; series mostly up to 12.8 µM
Outline: as §1

CP268 = test: as above; details: P. falciparum in erythrocytes, SYBR Green DNA, 72 h; series mostly up to 28.7 µM
Outline: as §1

CP297 = test: as above; details: P. falciparum in erythrocytes, SYBR Green DNA, 72 h; series mostly up to 28.7 µM
Outline: as §1

CP325 = test: as above; details: P. falciparum in erythrocytes, SYBR Green DNA, 72 h; series mostly up to 28.7 µM
Outline: as §1

CP335 = test: as above; details: P. falciparum in erythrocytes, SYBR Green DNA, 72 h; series mostly up to 12.8 µM
Outline: as §1

DIV17 = test: as above; details: P. falciparum in erythrocytes, SYBR Green DNA, 72 h; series mostly up to 28.7 µM
Outline: as §1

JCK = test: as above; details: P. falciparum in erythrocytes, SYBR Green DNA, 72 h; series mostly up to 28.7 µM
Outline: as §1

PAD = test: as above; details: P. falciparum in erythrocytes, SYBR Green DNA, 72 h; series mostly up to 28.7 µM
Outline: as §1

PC15 = test: as above; details: P. falciparum in erythrocytes, SYBR Green DNA, 72 h; series mostly up to 28.7 µM
Outline: as §1

SC27B = test: as above; details: P. falciparum in erythrocytes, SYBR Green DNA, 72 h; series mostly up to 28.7 µM
Outline: as §1

TAB113 = test: as above; details: P. falciparum in erythrocytes, SYBR Green DNA, 72 h; series mostly up to 28.7 µM
Outline: as §1

W2 = test: as above; details: P. falciparum in erythrocytes, SYBR Green DNA, 72 h; series mostly up to 12.8 µM
Outline: as §1

[4] = molecular target: Cytochrome P450 2C19 (Homo sapiens) (UniProt P33261); test: qHTS Assay for Inhibitors and Substrates of Cytochrome P450 2C19 (AID 899); also: nearly all actives have a fitted effect of over 60% in size; also: potency is read from the fitted curve at half-maximal effect
Sequence of Cytochrome P450 2C19 (Homo sapiens) (P33261 whole entry, looked up): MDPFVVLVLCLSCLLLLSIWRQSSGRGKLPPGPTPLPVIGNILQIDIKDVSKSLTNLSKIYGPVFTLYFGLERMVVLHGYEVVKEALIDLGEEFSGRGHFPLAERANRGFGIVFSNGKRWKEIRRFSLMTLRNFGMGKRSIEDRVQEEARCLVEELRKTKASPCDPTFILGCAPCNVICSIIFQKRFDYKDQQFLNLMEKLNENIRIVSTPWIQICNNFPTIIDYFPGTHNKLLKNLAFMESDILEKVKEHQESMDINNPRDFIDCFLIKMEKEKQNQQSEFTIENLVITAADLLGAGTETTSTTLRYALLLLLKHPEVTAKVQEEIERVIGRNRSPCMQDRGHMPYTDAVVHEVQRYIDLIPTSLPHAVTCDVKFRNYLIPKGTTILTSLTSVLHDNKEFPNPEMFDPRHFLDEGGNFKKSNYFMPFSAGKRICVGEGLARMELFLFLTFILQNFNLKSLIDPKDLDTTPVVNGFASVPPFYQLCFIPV
Outline: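 5nM enzyme + 10uM Luciferin-H EGE (=KM), 50mM KPO4; cpd pin-transferred, 10 min 37C; NADPH regen, 60 min 37C; stopped w/ luciferin detection reagent, 20 min; luminescence. Normalized to 57uM ketoconazole (AC100).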

Measured: Potency

COC(=O)NC(=S)Nc1ccccc1NC(=S)NC(=O)OC
inactive: [1] | [2]

COP(=S)(OC)Oc1ccc([N+](=O)[O-])cc1
inactive: [1] | [2]
active: [3] 3.98 µM

C[N+]1(C)[C@@H]2CC[C@H]1CC(OC(=O)[C@@H](CO)c1ccccc1)C2 (some centres not stated)
not listed: [1] | [2] | [3] | [4]
inactive: all other assays above

ClC1=C(Cl)C2(Cl)C3C4CC(C5OC45)C3C1(Cl)C2(Cl)Cl (configuration not stated)
inactive: [1] | [2] | CP215 | CP237 | CP325 | DIV17 | JCK | PAD | PC15 | SC27B

O=C(O)CNCP(=O)(O)O
inactive: [1] | [2]

CC[C@@H]1[C@@H]2C[C@H]3[C@H]4N(C)c5ccccc5[C@@]45C[C@@H]([C@@H]2[C@@H]5O)N3[C@H]1O
inactive: CP260 | CP265 | CP268 | CP297 | CP325 | CP335 | JCK | SC27B | TAB113

C[C@H](NC(C)(C)C)C(=O)c1cccc(Cl)c1
inactive: CP215 | CP260 | CP268 | CP297 | CP325 | JCK | PAD | PC15 | SC27B | TAB113

c1ccc(N=Nc2ccccc2)cc1
inactive: [3] | [1] | [2]

N#Cc1ccc(CN2CCC3(CC2)CCN(C(=O)Oc2ccccc2)CC3)cc1
inactive: [3]

N[C@H]1C[C@H]1c1ccccc1
not listed: [1] | [2] | [3] | CP260 | [4]
inactive: all other assays above

CC[C@@]1(c2ccc(N)cc2)CCC(=O)NC1=O
not listed: [1] | [2] | [3] | W2 | [4]
inactive: all other assays above

CC(C)N(CC[C@@](C(N)=O)(c1ccccc1)c1ccccn1)C(C)C
not listed: [1] | [2] | [3] | W2 | [4]
inactive: all other assays above

NCC[C@H](O)C(=O)N[C@H]1C[C@@H](N)[C@@H](O[C@H]2O[C@@H](CN)[C@@H](O)[C@@H](O)[C@@H]2N)[C@@H](O[C@H]2O[C@@H](CO)[C@@H](O)[C@@H]2O)[C@@H]1O
not listed: [1] | [2] | [3] | TAB113 | [4]
inactive: all other assays above

CNC[C@H](O)c1ccc(O)cc1
not listed: [1] | [2] | [3]
inactive: all other assays above

C[N+]1([O-])[C@@H]2CC[C@H]1CC(OC(=O)[C@@H](CO)c1ccccc1)C2 (some centres not stated)
not listed: [1] | [2] | [3] | [4]
inactive: all other assays above

CCN1C[C@]2(C)CC[C@H](OC)[C@@]34[C@@H]2[C@H](OC(C)=O)[C@]2(OCO[C@@]25C[C@@H](OC)[C@@H]2C[C@@]3(O)[C@H]5[C@@H]2OC)[C@H]14
inactive: [4]

CN1Cc2c(ccc3c2OCO3)[C@@H]2[C@@H](O)Cc3cc4c(cc3[C@@H]21)OCO4
active: [3] 5.01 µM

CN1CC[C@]2(C)c3cc(O)ccc3N(C)[C@@H]12
active: [4] 12.6 µM

COc1cc2c(cc1OC)[C@H](C)NCC2
inactive: [4]

CC[C@]1(c2cccc(O)c2)CCCCN(C)C1
active: CP237 3.16 µM | W2 3.22 µM
inactive: 7G8 | CP260 | JCK | TAB113

COc1ccc2c(c1OC)C(=O)O[C@H]2[C@H]1c2cc3c(cc2CCN1C)OCO3
active: [4] 1.26 µM and 79.4 nM

CC[C@H]1C(=O)OC[C@H]1Cc1cncn1C
active: [3] 3.16 µM

COc1ccc(C[C@H]2c3cc(OC)c(OC)cc3CCN2C)cc1OC
inactive: [4]

COc1cc2c(cc1O)C[C@H]1c3c(cc(O)c(OC)c3-2)CCN1C
inactive: [4]

C[C@@]12CC[C@H](O)C[C@@H]1CC[C@H]1[C@H]2CC[C@@]2(C)[C@@H](C3=CC(=O)OC3)CC[C@]12O
active: [3] 3.16 µM

CNC(=O)N(C)c1nnc(C(C)(C)C)s1
inactive: [1] | [2]

CC1=C2[C@@H]3OC(=O)[C@@H](C)[C@@H]3CC[C@]2(C)C=CC1=O
not listed: [1] | [2] | [3] | CP265 | PAD | SC27B | TAB113 | [4]
inactive: all other assays above

C=C1C/C(=C\C)C(=O)O[C@@H]2CCN3CC=C(COC(=O)[C@@]1(C)O)[C@H]23
inactive: [4]

CCN[C@]1(c2cccs2)CCCCC1=O
not listed: [1] | [2] | [3] | CP237 | W2 | [4]
inactive: all other assays above

CC(=O)OCC(=O)[C@@H]1CC[C@H]2[C@H]3CC[C@H]4C[C@@H](O)CC[C@]4(C)[C@@H]3C(=O)C[C@@]12C
not listed: [1] | [2] | [3] | CP260 | [4]
inactive: all other assays above

CN(C)C(=O)Oc1cc(OC(=O)N(C)C)cc([C@@H](O)CNC(C)(C)C)c1
not listed: [1] | [2] | [3]
inactive: all other assays above

c1ccc2c(c1)[nH]c1cnccc12
inactive: [3] | [1] | [2]

CN[C@@H](C)[C@H]1CC[C@@H](N)[C@@H](O[C@@H]2[C@@H](O)[C@@H](O[C@H]3OC[C@@](C)(O)[C@@H](NC)[C@@H]3O)[C@H](N)C[C@@H]2N)O1 (tested in a mixture with another compound)
not listed: [1] | [2] | [3] | CP215 | [4]
inactive: all other assays above

O=c1ccc2cc(O[C@H]3O[C@@H](CO)[C@@H](O)[C@@H](O)[C@@H]3O)c(O)cc2o1
not listed: [1] | [2] | [3] | DIV17 | [4]
inactive: all other assays above

CCC(C)C1O[C@]2(C=CC1C)CC1CC(C/C=C(\C)[C@H](OC3CC(OC)C(O[C@H]4CC(OC)[C@@H](O)C(C)O4)C(C)O3)[C@@H](C)/C=C/C=C3\COC4C(O)C(C)=C[C@H](C(=O)O1)[C@@]34O)O2 (some centres not stated)
active: 7G8 10 µM | CP215 13.5 µM | CP265 8.91 µM | CP297 13.5 µM | CP335 6.75 µM | DIV17 12 µM | SC27B 11.2 µM | W2 4.78 µM
inactive: [3] | [1] | [2]

C[C@@]12CC[C@H](O)C[C@@H]1CC[C@H]1[C@@H]2C[C@@H](O)[C@]2(C)[C@@H](C3=CC(=O)OC3)CC[C@]12O
inactive: [4]

O=C1CCCC2[C@@H]3CCCN4CCC[C@@H](CN12)C34 (some centres not stated)
inactive: [3]

C=CC1CN2CCC1CC2C(OC(=O)OCC)c1ccnc2ccc(OC)cc12 (configuration not stated)
active: [3] 7.94 µM | 7G8 2.51 µM | CP215 12 µM | CP237 7.08 µM | CP260 10 µM | CP265 5.01 µM | CP325 13.5 µM | CP335 9.53 µM | DIV17 13.5 µM | PAD 6.31 µM | PC15 3.98 µM | TAB113 8.91 µM | W2 2.13 µM
inactive: [1] | [2]

COc1cc2c(cc1OC)[C@@]13CCN4CC5=CCOC6CC(=O)N2C1[C@H]6[C@@H]5C[C@@H]43 (some centres not stated)
not listed: [4]
inactive: all other assays above

O=C1C=C2C=CC3C[C@@]2(O1)C1CCCCN31 (some centres not stated)
active: 7G8 8.91 µM | CP215 10.7 µM | CP237 5.01 µM | CP260 6.31 µM | CP297 12 µM | DIV17 15.1 µM | PAD 12.6 µM | TAB113 14.1 µM | W2 7.57 µM
inactive: [1] | [2]

CNC(C)[C@@H](O)c1ccccc1 (some centres not stated)
not listed: [1] | 7G8 | CP297 | W2 | [4]
inactive: all other assays above

CC[C@@H]1CN2CC[C@@H]1C[C@H]2[C@H](O)c1ccnc2ccc(OC)cc12
inactive: [3]

Clc1ccc([C@@H](OCCN2CCCCC2)c2ccccc2)cc1
active: 7G8 3.55 µM | CP260 3.16 µM | DIV17 4.55 µM | PC15 3.16 µM | W2 1.81 µM
inactive: CP237 | CP297

CC1CC[C@@]2(NC1)O[C@@H]1C[C@H]3C4CC=C5C[C@@H](O)CC[C@]5(C)C4CC[C@]3(C)[C@H]1[C@@H]2C (some centres not stated)
inactive: [3]

CC(C)CC(CN)CC(=O)O (configuration not stated)
inactive: [3] | [1] | [2]

CCCCCCCCCc1ccc(O)cc1
inactive: [1] | [2]

COc1cc(N)c(Cl)cc1C(=O)N[C@@H]1CN2CCC1CC2
not listed: [1] | [2] | [3] | W2 | [4]
inactive: all other assays above

COc1cc2c(c(OC)c1OC)-c1ccc(O)c(=O)cc1[C@@H](NC(C)=O)CC2
inactive: [3] | [4]
